Among the data in PubChem BioAssay (EPA / NIEHS) are outcome and AC50 values, retold here.

Records with an inconclusive call do not appear. Activity calls are given as the source filed them. Rule for the calls: active = hit-call score of the fitted dose curve at least 0.9, where 1 is the maximum; inconclusive = response in the unintended direction; inactive = score below 0.9.

Test [1] addresses human Opioid Receptor Delta 1 (Opiate D1), OPRD1 (gene 4985) (UniProt P41143). Briefly: NVS_GPCR_hOpiate_D1: NovaScreen (NVS) G Protein-Coupled Receptor Assay for human Opioid Receptor Delta 1 (Opiate D1) (AID 2283280). The method, boiled down: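 Membrane preparations from CHO cells bearing the human receptor were incubated 1 h with test chemical, and bound radioligand was counted after filtration. Actives from 25 uM duplicate screening were retested in concentration-response.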

The target in test [2] is human Purinergic Receptor P2Y, P2RY1 (gene 5028) (UniProt P47900). Briefly: NVS_GPCR_hPY2: NovaScreen (NVS) G Protein-Coupled Receptor Assay for human Purinergic Receptor P2Y (AID 2283281). Summed up: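 Filtration scintillation readout of radioligand displacement on U937 extract, measured 1 h post-dosing. Single 25 uM duplicate screen, then singleton concentration series to 50 uM for chemicals passing threshold; DMSO as baseline.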

Test [3] addresses human Thromboxane A2 Receptor (TXA2), TBXA2R (gene 6915) (UniProt P21731). In words: NVS_GPCR_hTXA2: NovaScreen (NVS) G Protein-Coupled Receptor Assay for human Thromboxane A2 Receptor (TXA2) (AID 2283282).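 Note: actives reduce bound radioligand signal relative to DMSO baseline.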 Summed up:
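Cell-free radioligand binding on membrane protein from human platelets; radioligand displacement read by filter-based scintillation counting after 1 h. Primary screen in duplicate at 25 uM, actives then run in concentration series; loss of signal versus DMSO.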

Test [4] addresses mouse Cholecystokinin, CCK1 Receptor (CCKA), Cckar (gene 12425) (UniProt O08786). In words: NVS_GPCR_mCCKAPeripheral: NovaScreen (NVS) G Protein-Coupled Receptor Assay for mouse Cholecystokinin, CCK1 Receptor (CCKA) (AID 2283285). Summed up: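 Chemicals were first screened in duplicate at 25 uM, with those meeting threshold (e.g., 30% inhibition) retested in singleton concentration series to 50 uM maximum. Binding of radioligand to mouse pancreatic membranes was read after 2 h by filtration and scintillation counting.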

In test [5] the test system is 5-hydroxytryptamine receptor 2C (pig). Briefly: NVS_GPCR_p5HT2C: NovaScreen (NVS) G Protein-Coupled Receptor Assay for pig Serotonin, 5-Hydroxytryptamine Receptor 2C (5HT2C) (AID 2283288). Summed up: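 Radioligand displacement on membranes from pig choroid plexus, detected by filter scintillation counting after 1 h. Tested first at a single 25 uM in duplicate, then in concentration-response for actives; DMSO served as baseline.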

Test [6] deals with human Vasopressin 1A Receptor (V1A), AVPR1A (gene 552) (UniProt P37288). Briefly: NVS_GPCR_hV1A: NovaScreen (NVS) G Protein-Coupled Receptor Assay for human Vasopressin 1A Receptor (V1A) (AID 2283284). Summed up: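 Single-concentration duplicate screen at 25 uM, with concentration-response follow-up (top 50 uM) for actives. The assay measured displacement of a radioligand from human platelet-derived receptor after 1.5 h, detected by filtration and scintillation counting.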
human Vasopressin 1A Receptor (V1A), AVPR1A (gene 552), sequence (P37288 whole entry, looked up): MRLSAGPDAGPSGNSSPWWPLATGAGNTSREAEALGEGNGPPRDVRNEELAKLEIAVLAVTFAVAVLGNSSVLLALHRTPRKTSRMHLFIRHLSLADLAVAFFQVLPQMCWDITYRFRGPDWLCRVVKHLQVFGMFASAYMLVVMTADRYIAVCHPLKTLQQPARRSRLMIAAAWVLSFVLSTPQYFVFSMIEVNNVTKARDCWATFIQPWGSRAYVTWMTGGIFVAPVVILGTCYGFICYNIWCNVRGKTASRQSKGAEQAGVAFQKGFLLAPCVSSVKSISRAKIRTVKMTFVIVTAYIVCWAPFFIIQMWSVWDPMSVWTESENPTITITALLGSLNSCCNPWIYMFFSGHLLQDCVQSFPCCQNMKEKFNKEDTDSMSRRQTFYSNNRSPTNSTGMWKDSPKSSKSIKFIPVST

Test [7] concerns the target rat Serotonin, 5-Hydroxytryptamine Receptor 1 (5HT1), Non-Selective Binding, Htr1a (gene 24473) (UniProt P19327). Briefly: NVS_GPCR_r5HT1_NonSelective: NovaScreen (NVS) G Protein-Coupled Receptor Assay for rat Serotonin, 5-Hydroxytryptamine Receptor 1 (5HT1), Non-Selective Binding (AID 2283286). The method, boiled down: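 Binding of a radioligand to rat cortex membranes is read by filtration and scintillation counting after 1 h. Compounds were screened at 25 uM in duplicate. Actives were then titrated to a top of 50 uM. DMSO is the baseline.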

Test [8] concerns the target Muscarinic acetylcholine receptor M2 (Homo sapiens) (UniProt P08172). In words: NVS_GPCR_hM2: NovaScreen (NVS) G Protein-Coupled Receptor Assay for human Muscarinic, M2 Receptor (AID 2283273). The method, boiled down: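 CHO-expressed human M2 receptor preparation, competitive displacement of a radioligand read by filter-based scintillation counting after 1 h. Single 25 uM duplicate screen, then concentration-response follow-up of actives; DMSO baseline.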

In test [9] the target is human Neurokinin, NK2 Receptor, TACR2 (gene 6865) (UniProt P21452). Briefly: NVS_GPCR_hNK2: NovaScreen (NVS) G Protein-Coupled Receptor Assay for human Neurokinin, NK2 Receptor (AID 2283278).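 Note: actives reduce bound radioligand signal relative to DMSO baseline.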 The method, boiled down: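 CHO-derived membrane protein, radioligand displacement, filter scintillation read at 4 h post-dose. Single-point 25 uM in duplicate, then concentration series for actives; DMSO as negative control.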
human Neurokinin, NK2 Receptor, TACR2 (gene 6865), sequence (P21452 whole entry, looked up): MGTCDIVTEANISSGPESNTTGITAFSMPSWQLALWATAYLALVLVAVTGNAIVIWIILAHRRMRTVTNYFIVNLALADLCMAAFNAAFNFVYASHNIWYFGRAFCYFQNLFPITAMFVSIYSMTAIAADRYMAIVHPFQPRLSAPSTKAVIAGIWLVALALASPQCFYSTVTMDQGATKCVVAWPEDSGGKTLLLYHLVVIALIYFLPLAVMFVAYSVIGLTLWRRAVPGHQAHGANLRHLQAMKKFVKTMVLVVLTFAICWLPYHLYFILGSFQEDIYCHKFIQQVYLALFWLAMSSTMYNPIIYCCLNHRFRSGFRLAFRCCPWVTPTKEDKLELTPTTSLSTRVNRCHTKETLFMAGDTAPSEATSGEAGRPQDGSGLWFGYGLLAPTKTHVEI

The target in test [10] is Muscarinic acetylcholine receptor M3 (Homo sapiens) (UniProt P20309). Briefly: NVS_GPCR_hM3: NovaScreen (NVS) G Protein-Coupled Receptor Assay for human Muscarinic, M3 Receptor (AID 2283272). The method, boiled down:
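Radioligand displacement binding on human M3 receptor in CHO-derived membranes, 1 h incubation, filter-based scintillation counting. Primary screen in duplicate at 25 uM; actives followed up in concentration series; loss of signal versus DMSO.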

For test [11], the target named is human Muscarinic, M4 Receptor, CHRM4 (gene 1132) (UniProt P08173). Briefly: NVS_GPCR_hM4: NovaScreen (NVS) G Protein-Coupled Receptor Assay for human Muscarinic, M4 Receptor (AID 2283274). The method, boiled down:
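Filter-based scintillation counting of radioligand bound to CHO-expressed human M4 preparations after 1 h; loss of signal fitted versus DMSO. Initial duplicate testing at 25 uM, concentration-response follow-up for actives.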

Test [12] has as its target Muscarinic acetylcholine receptor M5 (Homo sapiens) (UniProt P08912). Briefly: NVS_GPCR_hM5: NovaScreen (NVS) G Protein-Coupled Receptor Assay for human Muscarinic, M5 Receptor (AID 2283275). The method, boiled down:
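Chemicals passing a primary duplicate screen at 25 uM were run as singleton concentration series, maximum 50 uM. Displacement of a specific radioligand from CHO-extracted receptor was read by filter scintillation after 1 h, relative to DMSO.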

The target of test [13] is human Neurotensin Receptor (NTS), NTSR1 (gene 4923) (UniProt P30989). Briefly: NVS_GPCR_hNTS: NovaScreen (NVS) G Protein-Coupled Receptor Assay for human Neurotensin Receptor (NTS) (AID 2283279). The method, boiled down: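 Compounds competed with a radiolabelled ligand for binding to CHO-derived human neurotensin receptor; bound signal counted after filtration, 1 h. Screened first at a single concentration of 25 uM in duplicate, then concentration series to 50 uM maximum for actives.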

Test [14] has as its target rat Adrenergic, Alpha 1, Non-selective Receptor (Adra1), Adra1a (gene 29412) (UniProt P43140). In words: NVS_GPCR_rAdra1_NonSelective: NovaScreen (NVS) G Protein-Coupled Receptor Assay for rat Adrenergic, Alpha 1, Non-selective Receptor (Adra1) (AID 2283289). Summed up: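 Chemicals first screened in duplicate at 25 uM, then actives tested in concentration series up to 50 uM. Binding measured as displacement of radioligand from rat forebrain membrane receptors, 1 h, filtration with scintillation readout; DMSO baseline.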

In test [15] the target is human Neuropeptide Receptor Y1 (NPY1), NPY1R (gene 4886) (UniProt P25929). Briefly: NVS_GPCR_hNPY1: NovaScreen (NVS) G Protein-Coupled Receptor Assay for human Neuropeptide Receptor Y1 (NPY1) (AID 2283276). Summed up:
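Displacement of specific radioligand from NPY1 receptor of SK-N-MC origin, read by filtration and scintillation after 1 h. Compounds first tested at 25 uM in duplicate, then actives in concentration series; signal loss relative to DMSO.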

Test [16] deals with human Orphanin, Opioid Related Nociceptin Receptor 1 (ORL1), OPRL1 (gene 4987) (UniProt P41146). Briefly: NVS_GPCR_hORL1: NovaScreen (NVS) G Protein-Coupled Receptor Assay for human Orphanin, Opioid Related Nociceptin Receptor 1 (ORL1) (AID 2283283). The method, boiled down:
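Cell-free binding using HEK293-derived receptor protein: radioligand displacement measured by filter scintillation 1 hour after dosing. Primary testing at 25 uM in duplicate, followed by singleton concentration series up to 50 uM; DMSO served as negative control.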

The subject of test [17] is rabbit Platelet Activating Factor Receptor (PAF), gene 100354046. Briefly: NVS_GPCR_rabPAF: NovaScreen (NVS) G Protein-Coupled Receptor Assay for rabbit Platelet Activating Factor Receptor (PAF) (AID 2283287). Summed up:
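Rabbit platelet membrane preparation; radioligand displacement read by filter-based scintillation counting 1 h after dosing, loss of signal versus DMSO. Primary screen in duplicate at 25 uM, actives followed up in concentration series.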

human Thromboxane A2 Receptor (TXA2), TBXA2R (gene 6915), sequence (P21731 whole entry, looked up): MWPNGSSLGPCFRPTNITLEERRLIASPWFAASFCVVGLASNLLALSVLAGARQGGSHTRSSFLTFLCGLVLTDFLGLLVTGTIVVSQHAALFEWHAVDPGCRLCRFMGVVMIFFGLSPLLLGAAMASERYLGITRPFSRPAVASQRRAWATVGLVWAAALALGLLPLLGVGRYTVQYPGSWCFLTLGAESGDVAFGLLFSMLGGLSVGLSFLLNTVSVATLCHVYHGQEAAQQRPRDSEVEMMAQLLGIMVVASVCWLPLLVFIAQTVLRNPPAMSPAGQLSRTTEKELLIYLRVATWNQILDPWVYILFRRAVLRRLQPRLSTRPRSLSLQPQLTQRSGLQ
rat Adrenergic, Alpha 1, Non-selective Receptor (Adra1), Adra1a (gene 29412), sequence (P43140 whole entry, looked up): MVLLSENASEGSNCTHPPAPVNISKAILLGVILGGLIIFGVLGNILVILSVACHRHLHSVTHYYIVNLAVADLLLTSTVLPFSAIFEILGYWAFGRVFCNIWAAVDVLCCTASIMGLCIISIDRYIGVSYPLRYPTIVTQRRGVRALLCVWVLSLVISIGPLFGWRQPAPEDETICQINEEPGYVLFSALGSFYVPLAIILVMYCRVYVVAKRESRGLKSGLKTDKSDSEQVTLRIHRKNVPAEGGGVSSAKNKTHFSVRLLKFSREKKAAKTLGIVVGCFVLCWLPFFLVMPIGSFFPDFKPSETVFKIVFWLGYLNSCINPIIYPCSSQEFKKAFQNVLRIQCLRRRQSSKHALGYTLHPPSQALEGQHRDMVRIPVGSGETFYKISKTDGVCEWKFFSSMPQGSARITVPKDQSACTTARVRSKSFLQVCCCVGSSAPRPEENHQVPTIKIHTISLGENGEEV
mouse Cholecystokinin, CCK1 Receptor (CCKA), Cckar (gene 12425), sequence (O08786 whole entry, looked up): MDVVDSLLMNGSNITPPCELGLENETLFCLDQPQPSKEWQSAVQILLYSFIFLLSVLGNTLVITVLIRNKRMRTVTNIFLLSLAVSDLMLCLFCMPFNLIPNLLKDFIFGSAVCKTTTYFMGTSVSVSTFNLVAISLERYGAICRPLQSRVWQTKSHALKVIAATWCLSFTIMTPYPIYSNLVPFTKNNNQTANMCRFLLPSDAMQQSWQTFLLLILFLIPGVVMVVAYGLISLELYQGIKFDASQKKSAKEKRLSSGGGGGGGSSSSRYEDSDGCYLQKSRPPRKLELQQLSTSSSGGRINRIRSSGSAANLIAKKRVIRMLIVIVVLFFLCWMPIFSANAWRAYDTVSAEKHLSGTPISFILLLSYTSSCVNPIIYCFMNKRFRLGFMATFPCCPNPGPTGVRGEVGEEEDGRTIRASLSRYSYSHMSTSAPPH
Muscarinic acetylcholine receptor M5 (Homo sapiens), sequence (P08912 whole entry, looked up): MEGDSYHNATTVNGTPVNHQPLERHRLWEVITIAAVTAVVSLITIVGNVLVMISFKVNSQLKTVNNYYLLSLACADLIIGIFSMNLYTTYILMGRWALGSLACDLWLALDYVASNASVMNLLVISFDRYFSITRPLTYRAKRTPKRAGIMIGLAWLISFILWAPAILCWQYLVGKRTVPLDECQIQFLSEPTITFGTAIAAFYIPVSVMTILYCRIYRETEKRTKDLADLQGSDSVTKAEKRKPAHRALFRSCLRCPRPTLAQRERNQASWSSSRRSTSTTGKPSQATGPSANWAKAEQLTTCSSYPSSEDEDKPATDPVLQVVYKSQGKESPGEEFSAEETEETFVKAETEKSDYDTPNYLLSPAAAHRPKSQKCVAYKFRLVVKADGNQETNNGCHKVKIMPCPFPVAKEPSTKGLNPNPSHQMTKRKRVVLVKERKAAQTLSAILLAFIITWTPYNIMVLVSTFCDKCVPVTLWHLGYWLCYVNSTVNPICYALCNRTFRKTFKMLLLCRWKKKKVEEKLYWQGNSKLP
Muscarinic acetylcholine receptor M3 (Homo sapiens), sequence (P20309 whole entry, looked up): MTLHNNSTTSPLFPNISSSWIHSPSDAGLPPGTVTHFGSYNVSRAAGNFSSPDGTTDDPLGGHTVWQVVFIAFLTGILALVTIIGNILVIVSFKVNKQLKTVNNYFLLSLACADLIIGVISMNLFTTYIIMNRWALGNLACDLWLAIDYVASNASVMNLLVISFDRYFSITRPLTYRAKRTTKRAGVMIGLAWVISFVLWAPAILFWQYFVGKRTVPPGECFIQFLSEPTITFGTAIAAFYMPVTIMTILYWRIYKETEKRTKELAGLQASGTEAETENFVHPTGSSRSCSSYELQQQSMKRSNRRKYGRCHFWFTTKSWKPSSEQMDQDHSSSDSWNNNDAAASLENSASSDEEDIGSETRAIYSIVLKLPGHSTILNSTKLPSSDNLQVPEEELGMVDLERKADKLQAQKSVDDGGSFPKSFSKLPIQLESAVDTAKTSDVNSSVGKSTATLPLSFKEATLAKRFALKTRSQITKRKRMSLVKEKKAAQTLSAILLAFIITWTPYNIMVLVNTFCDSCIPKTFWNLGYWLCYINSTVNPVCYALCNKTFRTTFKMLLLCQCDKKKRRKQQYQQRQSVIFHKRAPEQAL
human Opioid Receptor Delta 1 (Opiate D1), OPRD1 (gene 4985), sequence (P41143 whole entry, looked up): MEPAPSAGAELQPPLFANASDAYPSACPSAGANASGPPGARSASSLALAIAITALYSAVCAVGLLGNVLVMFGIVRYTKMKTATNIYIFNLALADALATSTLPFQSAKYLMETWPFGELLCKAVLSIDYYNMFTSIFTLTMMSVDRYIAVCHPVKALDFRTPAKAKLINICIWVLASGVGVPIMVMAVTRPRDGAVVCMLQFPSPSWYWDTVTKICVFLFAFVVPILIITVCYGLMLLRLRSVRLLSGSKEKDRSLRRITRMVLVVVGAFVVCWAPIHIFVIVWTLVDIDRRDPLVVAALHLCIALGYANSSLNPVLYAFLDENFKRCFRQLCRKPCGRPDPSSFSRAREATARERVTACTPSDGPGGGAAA
human Muscarinic, M4 Receptor, CHRM4 (gene 1132), sequence (P08173 whole entry, looked up): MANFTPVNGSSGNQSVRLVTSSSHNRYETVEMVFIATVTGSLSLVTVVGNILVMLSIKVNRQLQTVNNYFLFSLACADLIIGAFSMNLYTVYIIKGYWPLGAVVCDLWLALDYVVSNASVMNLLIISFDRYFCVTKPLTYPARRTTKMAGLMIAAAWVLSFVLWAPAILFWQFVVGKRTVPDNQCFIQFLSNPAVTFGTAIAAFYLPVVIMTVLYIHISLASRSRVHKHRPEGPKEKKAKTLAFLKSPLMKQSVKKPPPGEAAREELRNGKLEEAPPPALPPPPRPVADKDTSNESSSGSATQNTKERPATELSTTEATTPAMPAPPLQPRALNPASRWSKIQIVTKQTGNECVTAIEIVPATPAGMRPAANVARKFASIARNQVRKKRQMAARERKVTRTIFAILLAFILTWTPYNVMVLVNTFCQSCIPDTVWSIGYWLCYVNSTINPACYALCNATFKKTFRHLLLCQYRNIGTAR
rat Serotonin, 5-Hydroxytryptamine Receptor 1 (5HT1), Non-Selective Binding, Htr1a (gene 24473), sequence (P19327 whole entry, looked up): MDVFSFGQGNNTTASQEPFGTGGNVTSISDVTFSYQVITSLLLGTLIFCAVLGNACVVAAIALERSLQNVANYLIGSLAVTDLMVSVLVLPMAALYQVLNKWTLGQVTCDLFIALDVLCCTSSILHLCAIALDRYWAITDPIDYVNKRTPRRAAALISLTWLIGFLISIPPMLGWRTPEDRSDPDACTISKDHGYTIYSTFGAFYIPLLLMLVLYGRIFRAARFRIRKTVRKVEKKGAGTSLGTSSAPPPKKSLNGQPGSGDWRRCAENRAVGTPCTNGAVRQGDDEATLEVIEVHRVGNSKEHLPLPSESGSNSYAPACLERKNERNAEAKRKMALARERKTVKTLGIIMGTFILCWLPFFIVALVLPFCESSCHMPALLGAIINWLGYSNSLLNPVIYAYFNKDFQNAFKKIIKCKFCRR
Muscarinic acetylcholine receptor M2 (Homo sapiens), sequence (P08172 whole entry, looked up): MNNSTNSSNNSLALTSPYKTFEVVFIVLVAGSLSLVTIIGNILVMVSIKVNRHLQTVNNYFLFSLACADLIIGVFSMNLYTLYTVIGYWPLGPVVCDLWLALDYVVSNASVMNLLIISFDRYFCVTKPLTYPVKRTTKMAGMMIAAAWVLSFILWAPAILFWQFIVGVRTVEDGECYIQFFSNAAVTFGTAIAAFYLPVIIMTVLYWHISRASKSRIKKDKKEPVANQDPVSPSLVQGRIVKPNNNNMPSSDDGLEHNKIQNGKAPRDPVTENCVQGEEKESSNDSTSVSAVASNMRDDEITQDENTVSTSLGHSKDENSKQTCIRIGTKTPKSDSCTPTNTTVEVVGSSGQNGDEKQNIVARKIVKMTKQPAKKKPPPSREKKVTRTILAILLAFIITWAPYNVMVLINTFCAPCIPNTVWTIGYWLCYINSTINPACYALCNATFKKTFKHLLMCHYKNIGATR

What is called AC50 is the concentration giving half of the maximal activity seen. Take `NC(=O)N1C(=O)C(C(=O)c2cc(Cl)cs2)c2cc(F)c(Cl)cc21` (stereo unspecified): the compound was classed as inactive in test [1], in test [2], in test [4] and in [5]. In test [3], the AC50 was 0.961 µM (active).
As for `N#C[C@@H]1CC(F)(F)CN1C(=O)CNC1CC2CCC(C1)N2c1ncccn1` (stereo partly specified), the compound was classed as inactive in test [6].
On to `CCCCC(CC)COC(=O)CCCCC(=O)OCc1ccccc1` (stereo unspecified), for which, in [3], the AC50 is 12.7 µM (active).
Regarding `CC1=C(/C=C/C(C)=C/C=C/C(C)=C/C(=O)O)C(C)(C)CCC1`, in test [7], the AC50 is 4.36 µM (active).
In the case of `CCCCCCCCCCCCCC[N+](C)(C)C`, the figures for the AC50 in test [8] and in test [9] were 1.07 µM (active) and 4.81 µM (active), respectively.
Regarding `NC(=O)N(O)[C@@H]1C=C[C@H](Oc2cccc(Oc3ccc(F)cc3)c2)C1`, the compound was classed as inactive in test [10], in test [12], in test [9] and in test [14]. In addition, the results for the AC50 in [11] and in test [13] were 25 µM (active) and 8.13 µM (active), respectively.
Consider `CC[C@H](C)[C@@H](C(=O)O)n1sc2ccccc2c1=O`, for which the call in test [1] and in test [3] was inactive.
In the case of `CCCOc1sc(C(=O)N2CCC(c3cc(CN)ccc3F)CC2)c(C)c1Br`, the AC50 in test [10] is 11.3 µM (active); in [8], 12.2 µM (active); in test [11], 11.1 µM (active); in test [12], 4.84 µM (active); in [15], 13.5 µM (active); in [9], 7.85 µM (active). Further, the AC50 in test [1] was 9.25 µM (active); in test [16], 24 µM (active); in test [4] it was 27.1 µM (active); in test [7], 5.18 µM (active); in test [17] it was 23.2 µM (active); in [5] it was 16.6 µM (active). In addition, the AC50 in [14] is 20.6 µM (active). In addition, the compound was called inactive in test [3] and in test [6].
Turning to `CCC(=C(c1ccc(O)cc1)c1ccc(OCCN(C)C)cc1)c1ccccc1`, the compound was classed as inactive in [8] and in test [16]. Moreover, the AC50 in [12] was 2.52 µM (active); in test [4], 0.808 µM (active); in test [17], 4.17 µM (active).
On to `Oc1cc2ccccc2c2ccccc12`, for which the call in test [9] was inactive. The AC50 in test [5] was 0.848 µM (active).
For `O=[N+]([O-])c1ccc(O)cc1`, in test [5], the outcome was inactive.
`C=C(C)C(=O)OCCC(F)(F)C(F)(F)C(F)(F)C(F)(F)C(F)(F)C(F)(F)F`: the call in test [3] and in test [7] was inactive.
In the case of `CCCCCCCCCCCCc1ccccc1S(=O)(=O)O`, the AC50 in test [10] was 41 µM (active); in test [11] it was 33.5 µM (active); in test [12], 17.2 µM (active); in [9] it was 38 µM (active); in test [1], 7.58 µM (active); in [2] it was 12.3 µM (active). Moreover, the AC50 in test [3] was 12.1 µM (active); in test [14] it was 38.7 µM (active).
